“And” between values parts separate entries of the source, which are not always exact repeats. Equal values may be shown once. Results filed as inconclusive are left out. A call without a number means that no potency is given here. The source made the active and inactive calls. Calls come from the whole dose curve; as a rule, active = well fitted cell-killing curve with a large enough effect; inconclusive = small, poorly fitted or top-dose-only effect, or effect the other way; inactive = no such curve, though single readings can be large or run the other way.
Assay: qHTS of pediatric cancer cell lines to identify multiple opportunities for drug repurposing: Confirmatory screen for MG 63 (6-TG R) cells (AID 1347119); note: nearly all actives have a fitted effect of over 55% in size
Details: MG-63 (6-TG resistant) osteosarcoma viability; series mostly up to 45.9 µM
Excerpt: Drug repurposing or repositioning has been offered as a strategy for drug development in oncology programs. This approach has special potential for childhood cancers and other rare or orphan diseases, where the expected return on new drug development has been a disincentive to pharmaceuticals.
In this project we exploit the poly-pharmacology of drugs to discover new indications via phenotypic screening of a panel of 19 well-characterized cell lines derived from solid tumors seen in children and adolescents. The goal is to identify approved drugs with previously unrecognized anticancer properties that has the potential to reveal new mechanisms and biological processes involved in carcinogenesis or drug resistance. We employed a titration-based paradigm (quantitative high-throughput screening or qHTS), where all compounds were tested at multiple concentrations for their effect on cell viability. Concentration-response curves (CRCs) were derived directly from the primary screen, and both potency and efficacy values were used to identify compounds with robust bioactivity profiles. We screened the NIH Chemical Genomics Center (NCGC) Pharmaceutical Collection (NPC) and Mechanism Interrogation Plate (MIPE) small molecule collections of approved and investigational compounds against these cell lines; and measured metabolically active cells after 48 hours of compound treatment as a proxy for cell viability.
Assay Submitter: Nathalia J. Martinez, National Center for Advancing Translational Sciences, National Institutes of Health, Rockville, MD, USA; email: natalia.martinez@nih.gov
[1] Shen, M et al. Quantitative high-throughput phenotypic screening of pediatric cancer cell lines identifies multiple opportunities for drug repurposing. Oncotarget 2017 Dec 19;9(4):4758-4772. PMID 29435139.
The cells were obtained from University of North Carolina (UNC), Pediatric Preclinical Testing Program (PPT), and Coriell Institute (CI).
qHTS cell viability assay:
Cells were assayed in growth media at a density of 500-1,000 cells/well. Five microliters of cells were dispensed into 1,536-well, white, solid-bottom, TC-treated plates (Greiner Bio One) using a multidrop dispenser and incubated at 37 degrees C, 5% CO2, under a humidified atmosphere for 5 hours. Twenty-three nanoliters of compounds and controls (neutral control DMSO or positive control bortezomib at final concentration of 2.3 µM) were subsequently transferred by Kalypsys pintool. For primary screens, the MIPE collection was tested at 11-point dilutions (final concentrations range from 0.78 nM to 46 µM) and the NPC collection at 8-point dilutions (final concentrations range from 0.59 nM to 46 µM). Compounds tested in follow-up screens were assayed at 11-point dilutions. Cells were incubated for 48 hours, followed by addition of 3 µL of CellTiter-Glo (Promega). After a 15 min incubation at room temperature, samples were analyzed for luminescence intensity using a ViewLux High-throughput CCD imager equipped with clear filters.
Potency is the fitted concentration of half-maximal effect.

| SMILES | Potency |
| --- | --- |
| CC(C)(C(=O)NCC(F)(F)C(F)(F)F)C(=O)N[C@@H]1C(=O)Nc2ccccc2-c2ccccc21 | inactive |
| CC1(C)CCC[C@@]2(C)[C@@H]1CC[C@@]1(C)OC(=O)C[C@H]21 | inactive |
| CCc1ccc(OCc2ccccc2C(=O)Nc2ccc3nc(C)cc(N)c3c2)cc1 | 4.14 µM (active) |
| CO[C@H]1C(=O)[C@]2(C)[C@@H](OC)C[C@H]3OC[C@@]3(OC(C)=O)[C@H]2[C@H](OC(=O)c2ccccc2)[C@]2(O)C[C@H](OC(=O)[C@H](O)[C@@H](NC(=O)OC(C)(C)C)c3ccccc3)C(C)=C1C2(C)C | 0.0083 µM (active) |
| CCOc1ccc(Nc2nc(-c3c(C)nc4ccccn34)cs2)cc1 | 0.104 µM (active) |
| Oc1ccc(C2CCN(c3ccnc4ccccc34)CC2)cc1O | 2.33 µM (active) |
| O=C1c2ccccc2-[n+]2ccc3c([nH]c4ccccc43)c21 | 3.29 µM (active) |
| O=c1[nH]cnc2c1ncn2[C@H]1CC[C@@H](CO)O1 | inactive |
| C=C1C(=O)[C@@]23C(CC[C@@H]1[C@H]2O)[C@@]12CO[C@]3(O)[C@@H](O)[C@@H]1C(C)(C)CC[C@@H]2O (stereo partly specified) | 10.4 µM (active) |
| CCCCCCCCCCCC1=C(O)C(=O)C=C(O)C1=O | inactive |
| CC[C@]1(O)C[C@@H]2CN(CCc3c([nH]c4ccccc34)[C@@](C(=O)OC)(c3cc4c(cc3OC)N(C)[C@H]3[C@@](O)(C(=O)OC)[C@H](OC(C)=O)[C@]5(CC)C=CCN6CC[C@]43[C@@H]65)C2)C1 | 522 nM (active) and 1.04 µM (active) |
| O=C(O)CCC1CCC(c2cc(F)ccc2F)(S(=O)(=O)c2ccc(Cl)cc2)CC1 (stereo unspecified) | inactive |
| COc1ccc(-c2nc(N3CCOCC3)c3sc(CN(C)c4ncc(C(=O)NO)cn4)cc3n2)cn1 | 0.928 µM (active) |
| O=C(O)c1ccc(-c2c[nH]c3ncc(-c4ccccc4)cc23)cc1C1CCCC1 | inactive |
| CC(=NNC(=S)N1CCC1)c1ccccn1 | inactive |
| COc1ccc(-c2coc3cc(O)cc(O)c3c2=O)cc1 | inactive |
| COc1ncc(-c2ccc3nccc(-c4ccnnc4)c3c2)cc1NS(=O)(=O)c1ccc(F)cc1F | 0.0037 µM (active) |
| COc1cccc(-c2cc(=O)c3ccccc3o2)c1N | inactive |

| SMILES | Potency |
| --- | --- |
| CO[C@H]1C=CC=C(C)C(=O)NC2=CC(=O)C(NCCN(C)C)=C(C[C@@H](C)C[C@H](OC)[C@@H](O)[C@@H](C)C=C(C)[C@@H]1OC(N)=O)C2=O | inactive |
| NC1=N[C@@]2(c3cc(NC(=O)c4ccc(F)cn4)ccc3F)COC[C@@H]2CS1 | inactive |
| CN[C@@H](C)C(=O)N[C@H]1CN(C(=O)CC(C)C)CC[C@H]2CC[C@@H](C(=O)NC(c3ccccc3)c3ccccc3)N2C1=O | inactive |
| CC1(C)S[C@H]2[C@H](NC(=O)[C@@H](N)c3ccc(O)cc3)C(=O)N2[C@@H]1C(=O)O | inactive |
| OC[C@H]1O[C@@H](n2cnc3c2NC=NC[C@@H]3O)C[C@H]1O | inactive |
| COc1cc(N2CCC(N3CCN(C)CC3)CC2)ccc1Nc1ncc(Cl)c(Nc2ccccc2S(=O)(=O)C(C)C)n1 | 0.827 µM (active) |
| COc1cc2ncnc(Nc3ccc(F)c(Cl)c3)c2cc1OCCCN1CCOCC1 | 67.6 µM (active) |
| CC(C)n1nc(-c2ccc3oc(N)nc3c2)c2c(N)ncnc21 | 0.0465 µM (active) |
| CN(C)C1CCN(C(=O)c2ccc(NC(=O)Nc3nc(N4CCOCC4)nc(N4CCOCC4)n3)cc2)CC1 | 0.233 µM (active) |
| CC[C@]1(O)C[C@@H]2CN(CCc3c([nH]c4ccccc34)[C@@](C(=O)OC)(c3cc4c(cc3OC)N(C=O)[C@@H]3C45CCN4CC=C[C@](CC)([C@H]45)[C@@H](OC(C)=O)[C@]3(O)C(=O)OC)C2)C1 (stereo partly specified) | inactive |
| Cc1[nH]c(C=C2C(=O)Nc3ccc(S(=O)(=O)Cc4c(Cl)cccc4Cl)cc32)c(C)c1C(=O)N1CCC[C@H]1CN1CCCC1 | 32.9 µM (active) |
| O=C1C(Cl)=C(NCCN2CCOCC2)C(=O)c2ncccc21 | 1.04 µM (active) |
| CC(=O)O[C@]1(C(C)=O)CC[C@@H]2[C@@H]3C[C@H](C)C4=CC(=O)CC[C@]4(C)[C@H]3CC[C@@]21C | inactive |
| CC(=O)Oc1cc2c(s1)CCN(C(C(=O)C1CC1)c1ccccc1F)C2 (stereo unspecified) | inactive |
| Nc1ncnc2c1ncn2[C@@H]1O[C@@H](CO)[C@H](O)[C@H]1O | inactive |
| CC1(C)CCC(CN2CCN(c3ccc(C(=O)NS(=O)(=O)c4ccc(NCC5CCOCC5)c([N+](=O)[O-])c4)c(Oc4cnc5[nH]ccc5c4)c3)CC2)=C(c2ccc(Cl)cc2)C1 | inactive |
| N[C@@]1(C(=O)O)CS(=O)(=O)[C@H]2[C@H](C(=O)O)[C@H]21 | 13.1 µM (active) |
| CC1(C)O[C@H]2C[C@@H]3[C@H]4CCC5=CC(=O)C=C[C@]5(C)[C@@]4(F)[C@@H](O)C[C@]3(C)[C@]2(C(=O)CO)O1 | inactive |
